In ChEMBL document CHEMBL1961873, “Compounds: GSK PKIS; Assays: Nanosyn kinase panel” (2012):

Key:
[1] = molecular target: Rho-associated protein kinase 1 (Homo sapiens) (UniProt Q13464); conditions: at 1 µM;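 further: reported values are mean percent inhibition of ROCK1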
[2] = molecular target: Rho-associated protein kinase 2 (Homo sapiens) (UniProt O75116); conditions: at 0.1 µM
[3] = molecular target: Rho-associated protein kinase 2 (Homo sapiens) (UniProt O75116); conditions: at 1 µM
[4] = molecular target: Ribosomal protein S6 kinase alpha-1 (Homo sapiens) (UniProt Q15418); conditions: at 0.1 µM
Ribosomal protein S6 kinase alpha-1 (Homo sapiens), sequence (Q15418 whole entry): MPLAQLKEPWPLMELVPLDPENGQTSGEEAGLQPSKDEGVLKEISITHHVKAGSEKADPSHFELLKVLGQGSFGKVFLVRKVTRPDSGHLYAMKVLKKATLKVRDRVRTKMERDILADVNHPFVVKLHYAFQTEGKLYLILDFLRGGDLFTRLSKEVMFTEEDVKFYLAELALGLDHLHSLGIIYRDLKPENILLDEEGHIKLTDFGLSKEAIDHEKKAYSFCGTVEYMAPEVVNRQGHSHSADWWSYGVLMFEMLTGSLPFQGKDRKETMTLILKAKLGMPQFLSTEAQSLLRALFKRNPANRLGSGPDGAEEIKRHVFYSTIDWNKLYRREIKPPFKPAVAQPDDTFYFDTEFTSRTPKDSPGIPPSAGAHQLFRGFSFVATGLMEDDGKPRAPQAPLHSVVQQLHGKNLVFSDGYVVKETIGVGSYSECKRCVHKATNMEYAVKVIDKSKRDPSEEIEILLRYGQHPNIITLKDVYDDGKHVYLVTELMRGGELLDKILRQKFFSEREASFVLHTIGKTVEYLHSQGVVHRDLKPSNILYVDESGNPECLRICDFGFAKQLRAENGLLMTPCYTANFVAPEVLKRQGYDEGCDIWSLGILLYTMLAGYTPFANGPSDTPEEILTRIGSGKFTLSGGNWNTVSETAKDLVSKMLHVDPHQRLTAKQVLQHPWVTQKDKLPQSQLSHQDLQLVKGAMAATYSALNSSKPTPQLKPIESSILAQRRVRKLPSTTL

[5] = molecular target: Ribosomal protein S6 kinase alpha-1 (Homo sapiens) (UniProt Q15418); conditions: at 1 µM
[6] = molecular target: Ribosomal protein S6 kinase alpha-3 (Homo sapiens) (UniProt P51812); conditions: at 0.1 µM
Ribosomal protein S6 kinase alpha-3 (Homo sapiens), sequence (P51812 whole entry): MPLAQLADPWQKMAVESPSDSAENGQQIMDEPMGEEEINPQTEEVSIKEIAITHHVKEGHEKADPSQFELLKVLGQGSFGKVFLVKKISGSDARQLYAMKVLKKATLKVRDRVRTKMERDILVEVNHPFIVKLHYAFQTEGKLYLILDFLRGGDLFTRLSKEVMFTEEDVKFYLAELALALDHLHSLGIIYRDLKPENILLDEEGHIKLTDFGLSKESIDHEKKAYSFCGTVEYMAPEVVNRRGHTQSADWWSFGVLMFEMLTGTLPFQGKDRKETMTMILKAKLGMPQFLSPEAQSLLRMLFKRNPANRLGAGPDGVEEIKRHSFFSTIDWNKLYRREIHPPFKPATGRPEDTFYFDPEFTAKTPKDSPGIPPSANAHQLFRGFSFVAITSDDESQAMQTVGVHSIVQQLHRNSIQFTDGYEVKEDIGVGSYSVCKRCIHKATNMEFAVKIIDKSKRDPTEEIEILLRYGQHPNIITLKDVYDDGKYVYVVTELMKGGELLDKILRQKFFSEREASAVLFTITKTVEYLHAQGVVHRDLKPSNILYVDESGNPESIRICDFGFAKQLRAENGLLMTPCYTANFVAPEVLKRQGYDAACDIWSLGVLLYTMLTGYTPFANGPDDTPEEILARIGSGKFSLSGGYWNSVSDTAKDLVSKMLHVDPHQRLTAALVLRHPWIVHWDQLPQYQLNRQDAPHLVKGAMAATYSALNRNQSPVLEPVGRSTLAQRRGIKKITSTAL

[7] = molecular target: Ribosomal protein S6 kinase alpha-3 (Homo sapiens) (UniProt P51812); conditions: at 1 µM
[8] = molecular target: Ribosomal protein S6 kinase alpha-2 (Homo sapiens) (UniProt Q15349); conditions: at 0.1 µM
Ribosomal protein S6 kinase alpha-2 (Homo sapiens), sequence (Q15349 whole entry): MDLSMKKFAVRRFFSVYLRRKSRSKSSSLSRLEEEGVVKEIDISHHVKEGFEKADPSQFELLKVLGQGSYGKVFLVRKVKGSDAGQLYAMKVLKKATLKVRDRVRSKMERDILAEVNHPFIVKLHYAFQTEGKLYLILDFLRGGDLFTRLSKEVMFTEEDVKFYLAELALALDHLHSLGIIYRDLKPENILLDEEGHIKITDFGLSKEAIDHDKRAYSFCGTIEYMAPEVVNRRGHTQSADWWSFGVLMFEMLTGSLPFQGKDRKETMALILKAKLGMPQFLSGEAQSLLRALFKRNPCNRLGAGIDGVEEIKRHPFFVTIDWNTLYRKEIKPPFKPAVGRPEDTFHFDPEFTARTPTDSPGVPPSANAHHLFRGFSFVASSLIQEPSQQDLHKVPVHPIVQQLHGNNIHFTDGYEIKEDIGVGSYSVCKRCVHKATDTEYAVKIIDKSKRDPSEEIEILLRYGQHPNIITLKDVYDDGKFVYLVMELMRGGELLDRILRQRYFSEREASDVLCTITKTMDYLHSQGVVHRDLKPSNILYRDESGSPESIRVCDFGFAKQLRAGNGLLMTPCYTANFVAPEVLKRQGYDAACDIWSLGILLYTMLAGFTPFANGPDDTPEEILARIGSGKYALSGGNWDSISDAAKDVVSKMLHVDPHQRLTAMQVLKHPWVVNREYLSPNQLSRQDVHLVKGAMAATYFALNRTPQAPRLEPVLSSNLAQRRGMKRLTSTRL

[9] = molecular target: Ribosomal protein S6 kinase alpha-2 (Homo sapiens) (UniProt Q15349); conditions: at 1 µM
[10] = molecular target: Ribosomal protein S6 kinase alpha-6 (Homo sapiens) (UniProt Q9UK32); conditions: at 0.1 µM
Ribosomal protein S6 kinase alpha-6 (Homo sapiens), sequence (Q9UK32 whole entry): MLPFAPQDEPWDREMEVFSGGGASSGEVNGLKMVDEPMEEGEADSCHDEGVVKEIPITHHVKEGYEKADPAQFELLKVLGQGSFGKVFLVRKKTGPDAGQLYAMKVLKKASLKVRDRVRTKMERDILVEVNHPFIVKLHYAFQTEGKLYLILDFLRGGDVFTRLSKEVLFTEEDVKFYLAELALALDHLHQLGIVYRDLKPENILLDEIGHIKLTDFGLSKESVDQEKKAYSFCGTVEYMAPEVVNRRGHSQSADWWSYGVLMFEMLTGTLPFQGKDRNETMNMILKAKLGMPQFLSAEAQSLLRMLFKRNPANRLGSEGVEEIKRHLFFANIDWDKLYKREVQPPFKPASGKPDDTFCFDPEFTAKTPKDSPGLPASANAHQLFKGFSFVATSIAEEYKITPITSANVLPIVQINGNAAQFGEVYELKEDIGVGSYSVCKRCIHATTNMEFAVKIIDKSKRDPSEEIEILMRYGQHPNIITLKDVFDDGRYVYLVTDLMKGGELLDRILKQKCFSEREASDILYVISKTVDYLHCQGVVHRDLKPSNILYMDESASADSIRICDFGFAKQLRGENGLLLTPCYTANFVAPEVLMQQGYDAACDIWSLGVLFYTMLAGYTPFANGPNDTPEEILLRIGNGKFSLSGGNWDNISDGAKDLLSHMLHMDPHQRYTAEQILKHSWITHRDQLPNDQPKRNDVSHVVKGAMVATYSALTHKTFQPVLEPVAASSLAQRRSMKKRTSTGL

[11] = molecular target: Ribosomal protein S6 kinase alpha-6 (Homo sapiens) (UniProt Q9UK32); conditions: at 1 µM
[12] = molecular target: T1, Serine/threonine-protein kinase Sgk1 (Homo sapiens) (UniProt O00141); conditions: at 0.1 µM
T1 sequence (whole entry): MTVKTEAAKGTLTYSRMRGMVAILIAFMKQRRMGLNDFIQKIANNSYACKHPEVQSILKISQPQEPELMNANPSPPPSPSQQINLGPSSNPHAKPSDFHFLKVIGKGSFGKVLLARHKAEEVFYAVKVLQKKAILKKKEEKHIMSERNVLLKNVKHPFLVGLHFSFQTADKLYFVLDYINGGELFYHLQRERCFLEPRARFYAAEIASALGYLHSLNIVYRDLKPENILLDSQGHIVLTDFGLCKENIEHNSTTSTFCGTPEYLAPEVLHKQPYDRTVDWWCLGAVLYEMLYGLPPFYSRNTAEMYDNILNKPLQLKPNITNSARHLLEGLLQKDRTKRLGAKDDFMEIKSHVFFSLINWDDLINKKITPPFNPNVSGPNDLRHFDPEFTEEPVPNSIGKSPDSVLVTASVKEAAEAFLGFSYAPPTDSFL

[13] = molecular target: T1, Serine/threonine-protein kinase Sgk1 (Homo sapiens); conditions: at 1 µM
[14] = molecular target: T2, Serine/threonine-protein kinase Sgk2 (Homo sapiens) (UniProt Q9HBY8); conditions: at 0.1 µM
T2 sequence (whole entry): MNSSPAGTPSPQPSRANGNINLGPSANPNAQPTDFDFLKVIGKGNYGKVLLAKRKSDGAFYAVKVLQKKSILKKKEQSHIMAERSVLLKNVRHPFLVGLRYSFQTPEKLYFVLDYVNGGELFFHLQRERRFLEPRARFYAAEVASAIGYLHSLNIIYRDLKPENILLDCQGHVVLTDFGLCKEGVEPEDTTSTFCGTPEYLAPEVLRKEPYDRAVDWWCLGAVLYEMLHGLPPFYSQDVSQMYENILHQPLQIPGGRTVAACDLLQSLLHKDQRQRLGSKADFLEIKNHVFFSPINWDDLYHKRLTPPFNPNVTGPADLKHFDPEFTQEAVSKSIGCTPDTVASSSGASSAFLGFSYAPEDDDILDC

[15] = molecular target: T2, Serine/threonine-protein kinase Sgk2 (Homo sapiens); conditions: at 1 µM
[16] = molecular target: T3, Serine/threonine-protein kinase Sgk3 (Homo sapiens) (UniProt Q96BR1); conditions: at 0.1 µM
T3 sequence (whole entry): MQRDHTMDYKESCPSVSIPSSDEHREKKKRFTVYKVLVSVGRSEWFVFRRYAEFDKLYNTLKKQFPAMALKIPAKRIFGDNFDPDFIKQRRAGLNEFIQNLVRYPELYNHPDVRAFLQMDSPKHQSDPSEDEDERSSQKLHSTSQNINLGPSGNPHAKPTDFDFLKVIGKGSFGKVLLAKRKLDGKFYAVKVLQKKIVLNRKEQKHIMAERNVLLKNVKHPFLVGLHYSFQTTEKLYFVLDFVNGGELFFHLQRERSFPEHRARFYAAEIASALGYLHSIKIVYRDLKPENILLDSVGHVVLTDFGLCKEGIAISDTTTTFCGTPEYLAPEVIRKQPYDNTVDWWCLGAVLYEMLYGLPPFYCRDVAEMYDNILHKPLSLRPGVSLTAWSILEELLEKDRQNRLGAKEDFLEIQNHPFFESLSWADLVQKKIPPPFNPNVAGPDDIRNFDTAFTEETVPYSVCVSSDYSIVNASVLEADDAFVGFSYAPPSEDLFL

[17] = molecular target: T3, Serine/threonine-protein kinase Sgk3 (Homo sapiens); conditions: at 1 µM
[18] = molecular target: 5'-AMP-activated protein kinase catalytic subunit alpha-1 (Homo sapiens) (UniProt Q13131); conditions: at 0.1 µM
5'-AMP-activated protein kinase catalytic subunit alpha-1 (Homo sapiens), sequence (Q13131 whole entry, looked up): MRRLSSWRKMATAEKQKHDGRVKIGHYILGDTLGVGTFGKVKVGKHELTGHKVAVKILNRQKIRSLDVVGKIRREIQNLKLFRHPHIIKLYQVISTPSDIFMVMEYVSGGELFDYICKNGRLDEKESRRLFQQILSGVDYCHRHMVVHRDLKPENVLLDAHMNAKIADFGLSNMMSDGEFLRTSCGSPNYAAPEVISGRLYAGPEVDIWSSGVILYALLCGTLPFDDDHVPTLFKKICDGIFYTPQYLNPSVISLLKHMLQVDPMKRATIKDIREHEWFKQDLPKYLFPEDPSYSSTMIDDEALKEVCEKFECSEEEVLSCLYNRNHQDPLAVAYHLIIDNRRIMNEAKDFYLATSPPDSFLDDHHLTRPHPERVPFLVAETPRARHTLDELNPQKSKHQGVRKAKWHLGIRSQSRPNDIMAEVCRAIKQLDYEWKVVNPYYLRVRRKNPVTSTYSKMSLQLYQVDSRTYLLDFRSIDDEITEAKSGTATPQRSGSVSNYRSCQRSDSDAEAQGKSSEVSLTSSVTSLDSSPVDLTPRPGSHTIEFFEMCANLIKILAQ

[19] = molecular target: 5'-AMP-activated protein kinase catalytic subunit alpha-1 (Homo sapiens) (UniProt Q13131); conditions: at 1 µM
[20] = molecular target: 5'-AMP-activated protein kinase catalytic subunit alpha-2 (Homo sapiens) (UniProt P54646); conditions: at 0.1 µM;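 further: mean inhibition measured on the AMPK complex of alpha2, beta1 and gamma1 subunits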

Rho-associated protein kinase 1 (Homo sapiens), sequence (Q13464 2-1354 limits assumed): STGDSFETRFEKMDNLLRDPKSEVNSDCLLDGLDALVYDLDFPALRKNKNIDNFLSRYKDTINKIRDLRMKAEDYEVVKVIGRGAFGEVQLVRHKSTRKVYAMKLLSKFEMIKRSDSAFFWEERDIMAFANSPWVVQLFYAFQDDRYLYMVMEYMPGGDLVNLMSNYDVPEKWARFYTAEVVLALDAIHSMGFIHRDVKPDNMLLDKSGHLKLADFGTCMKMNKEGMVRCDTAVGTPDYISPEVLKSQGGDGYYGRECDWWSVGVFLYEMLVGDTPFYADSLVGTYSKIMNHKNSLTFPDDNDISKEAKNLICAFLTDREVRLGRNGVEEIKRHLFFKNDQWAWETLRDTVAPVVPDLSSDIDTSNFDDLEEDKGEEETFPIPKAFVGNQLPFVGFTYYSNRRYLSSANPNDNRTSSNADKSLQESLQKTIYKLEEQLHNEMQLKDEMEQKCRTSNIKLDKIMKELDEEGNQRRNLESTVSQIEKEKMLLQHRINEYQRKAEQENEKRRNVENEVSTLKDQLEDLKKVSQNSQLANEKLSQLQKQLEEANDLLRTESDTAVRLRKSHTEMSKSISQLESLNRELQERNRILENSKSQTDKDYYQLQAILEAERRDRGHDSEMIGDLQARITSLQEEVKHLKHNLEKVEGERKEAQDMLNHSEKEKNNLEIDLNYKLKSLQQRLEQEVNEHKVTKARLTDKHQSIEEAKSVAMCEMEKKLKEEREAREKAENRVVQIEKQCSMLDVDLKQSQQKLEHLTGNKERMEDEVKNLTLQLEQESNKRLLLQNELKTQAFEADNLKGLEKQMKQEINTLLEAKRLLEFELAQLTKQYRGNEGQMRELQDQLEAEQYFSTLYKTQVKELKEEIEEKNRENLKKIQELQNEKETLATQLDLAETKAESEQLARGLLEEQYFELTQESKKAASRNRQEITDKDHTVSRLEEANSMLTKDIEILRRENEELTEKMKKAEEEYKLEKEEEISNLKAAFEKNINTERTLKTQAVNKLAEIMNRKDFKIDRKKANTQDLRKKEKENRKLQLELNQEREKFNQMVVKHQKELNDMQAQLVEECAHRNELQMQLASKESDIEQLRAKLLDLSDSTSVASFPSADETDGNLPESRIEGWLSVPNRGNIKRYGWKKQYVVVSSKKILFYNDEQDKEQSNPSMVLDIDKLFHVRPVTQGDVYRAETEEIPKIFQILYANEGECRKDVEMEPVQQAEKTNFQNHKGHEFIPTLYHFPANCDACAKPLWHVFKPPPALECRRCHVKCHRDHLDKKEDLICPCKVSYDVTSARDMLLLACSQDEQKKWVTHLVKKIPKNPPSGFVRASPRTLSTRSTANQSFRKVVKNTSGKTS

Which results are given for `COc1ccc2cc(-c3c(-c4ccncc4)nc(-c4ccc(S(C)(=O)=O)cc4C)n3C)ccc2c1`?
inhibition [1]: 10.6%; inhibition [2]: 10.5%; inhibition [3]: 12.3%; inhibition [4]: 6.01%; inhibition [5]: 9.72%; inhibition [6]: 4.66%; inhibition [7]: 9.83%; inhibition [8]: 3.42%; inhibition [9]: 3.72%; inhibition [10]: 1.53%; inhibition [11]: 2.04%; inhibition [12]: 3.01%; inhibition [13]: 4.51%; inhibition [14]: 5.05%; inhibition [15]: 4.24%; inhibition [16]: 2.89%; inhibition [17]: 4.29%; inhibition [18]: 3.65%; inhibition [19]: 2.77%; inhibition [20]: 4.21%

For `CCS(=O)(=O)c1ccc(OC)c(Nc2ncc(-c3ccccc3Cl)o2)c1`, which inhibition [1] is on record?
Its inhibition is -0.3%.

What about the inhibition [2] of the same molecule?
Its inhibition is 1.15%.

And the inhibition [3]?
Its inhibition is 2.53%.

And the inhibition [4]?
The inhibition was 1.95%.

And the inhibition [5]?
Its inhibition is 5.76%.

And the inhibition [6]?
Its inhibition is 0.57%.

And the inhibition [7]?
The inhibition was 4.01%.

What about the inhibition [8] of the same molecule?
The inhibition was 0.2%.

What about the inhibition [9] of the same molecule?
The inhibition was 4.26%.

What about the inhibition [10] of the same molecule?
Its inhibition is 2.01%.

What about the inhibition [11] of the same molecule?
Its inhibition is 3.92%.

And the inhibition [12]?
Its inhibition is -0.42%.

And the inhibition [13]?
Its inhibition is 2.5%.

What about the inhibition [14] of the same molecule?
The inhibition was -1.58%.

And the inhibition [15]?
Its inhibition is -2.15%.

What about the inhibition [16] of the same molecule?
The inhibition was -0.26%.

And the inhibition [17]?
The inhibition was -1.36%.

And the inhibition [18]?
The inhibition was 1.54%.

What about the inhibition [19] of the same molecule?
The inhibition was 0.82%.

And the inhibition [20]?
The inhibition was -1.8%.

`CN(C)c1ccc2c(c1)/C(=C/Nc1ccc(S(N)(=O)=O)cc1)C(=O)N2` was tested. Which inhibition [1] did it give?
Its inhibition is 5.77%.

What about the inhibition [2] of the same molecule?
The inhibition was 5.46%.

And the inhibition [3]?
The inhibition was 13.3%.

What about the inhibition [4] of the same molecule?
Its inhibition is 1.57%.

And the inhibition [5]?
Its inhibition is 11.6%.

And the inhibition [6]?
Its inhibition is 2.82%.

What about the inhibition [7] of the same molecule?
The inhibition was 14.7%.

What about the inhibition [8] of the same molecule?
The inhibition was 5.18%.

What about the inhibition [9] of the same molecule?
Its inhibition is 25.9%.

What about the inhibition [10] of the same molecule?
Its inhibition is 4.28%.

And the inhibition [11]?
The inhibition was 20.9%.

And the inhibition [12]?
The inhibition was 2.27%.

What about the inhibition [13] of the same molecule?
Its inhibition is 5.38%.

What about the inhibition [14] of the same molecule?
Its inhibition is 0.91%.

And the inhibition [15]?
Its inhibition is -1.11%.

And the inhibition [16]?
The inhibition was 1.07%.

And the inhibition [17]?
The inhibition was -1.85%.

And the inhibition [18]?
Its inhibition is 10.2%.

What about the inhibition [19] of the same molecule?
Its inhibition is 44.5%.

And the inhibition [20]?
Its inhibition is 7.02%.

For `CN(C)CCCNc1nccc(-c2c(-c3ccc(F)cc3)nn3cc(C(F)(F)F)ccc23)n1`, which inhibition [1] is on record?
The inhibition was 1.8%.

And the inhibition [2]?
Its inhibition is 1.71%.

And the inhibition [3]?
The inhibition was 3.88%.

What about the inhibition [4] of the same molecule?
The inhibition was 2.04%.

What about the inhibition [5] of the same molecule?
Its inhibition is 4.02%.

What about the inhibition [6] of the same molecule?
The inhibition was 0.68%.

What about the inhibition [7] of the same molecule?
The inhibition was 2.23%.

What about the inhibition [8] of the same molecule?
The inhibition was 1.91%.

What about the inhibition [9] of the same molecule?
The inhibition was 3.08%.

And the inhibition [10]?
Its inhibition is 0.86%.

What about the inhibition [11] of the same molecule?
The inhibition was 2.42%.

What about the inhibition [12] of the same molecule?
The inhibition was 1.95%.

And the inhibition [13]?
Its inhibition is 2.09%.

What about the inhibition [14] of the same molecule?
Its inhibition is 2.67%.

And the inhibition [15]?
The inhibition was 1.75%.

What about the inhibition [16] of the same molecule?
The inhibition was 1.92%.

And the inhibition [17]?
The inhibition was 0.78%.

And the inhibition [18]?
The inhibition was 1.32%.

What about the inhibition [19] of the same molecule?
Its inhibition is 1.37%.

And the inhibition [20]?
Its inhibition is 0.22%.

With `COc1cc(Nc2ncc(-c3ccccc3)o2)cc(OC)c1OC` as the molecule, how does the inhibition [1] read?
Its inhibition is 1.85%.

And the inhibition [2]?
The inhibition was -0.74%.

And the inhibition [3]?
The inhibition was 3.74%.

What about the inhibition [4] of the same molecule?
Its inhibition is 0.23%.

And the inhibition [5]?
The inhibition was 3.07%.

What about the inhibition [6] of the same molecule?
Its inhibition is 0.02%.

What about the inhibition [7] of the same molecule?
The inhibition was 2.83%.

And the inhibition [8]?
The inhibition was 0.65%.

What about the inhibition [9] of the same molecule?
The inhibition was 6.88%.

What about the inhibition [10] of the same molecule?
The inhibition was 0.47%.

What about the inhibition [11] of the same molecule?
Its inhibition is 6.6%.

What about the inhibition [12] of the same molecule?
The inhibition was 1.24%.

And the inhibition [13]?
The inhibition was 5.44%.

And the inhibition [14]?
The inhibition was 3.15%.

What about the inhibition [15] of the same molecule?
The inhibition was 1.18%.

What about the inhibition [16] of the same molecule?
Its inhibition is 0.24%.

And the inhibition [17]?
Its inhibition is 0.29%.

What about the inhibition [18] of the same molecule?
Its inhibition is 0.26%.

And the inhibition [19]?
Its inhibition is 9.16%.

What about the inhibition [20] of the same molecule?
Its inhibition is 5%.

Which inhibition [1] does the source give for `CN1CCN(CCCNc2nc3ccc(Oc4ccc(NC(=O)Nc5cc(C(F)(F)F)ccc5F)cc4)cc3[nH]2)CC1` here?
Its inhibition is 3.23%.

What about the inhibition [2] of the same molecule?
Its inhibition is 0.43%.

What about the inhibition [3] of the same molecule?
The inhibition was 0.51%.

What about the inhibition [4] of the same molecule?
Its inhibition is 1.08%.

What about the inhibition [5] of the same molecule?
Its inhibition is -1.68%.

And the inhibition [6]?
The inhibition was 1.52%.

What about the inhibition [7] of the same molecule?
Its inhibition is -0.48%.

What about the inhibition [8] of the same molecule?
Its inhibition is 0.97%.

What about the inhibition [9] of the same molecule?
Its inhibition is 2.27%.

And the inhibition [10]?
Its inhibition is 1.31%.

And the inhibition [11]?
Its inhibition is -0.1%.

And the inhibition [12]?
Its inhibition is 4.51%.

What about the inhibition [13] of the same molecule?
Its inhibition is 5.49%.

And the inhibition [14]?
The inhibition was 0.79%.

What about the inhibition [15] of the same molecule?
The inhibition was 1.09%.

And the inhibition [16]?
Its inhibition is 3.14%.

And the inhibition [17]?
The inhibition was 0.75%.

And the inhibition [18]?
Its inhibition is 1.09%.

And the inhibition [19]?
The inhibition was -0.25%.

And the inhibition [20]?
Its inhibition is 2.94%.

What does the source list for `COc1cc(C)c(N(C)C(=O)CN(C)C)cc1Nc1nc(Nc2cccc(F)c2C(N)=O)c2cc[nH]c2n1`?
inhibition [1]: 1.48%; inhibition [2]: 0.89%; inhibition [3]: -0.53%; inhibition [4]: 1.17%; inhibition [5]: 3.02%; inhibition [6]: 1.14%; inhibition [7]: 1.43%; inhibition [8]: 1.84%; inhibition [9]: 2.69%; inhibition [10]: 1.67%; inhibition [11]: 4.74%; inhibition [12]: 1.3%; inhibition [13]: 0.1%; inhibition [14]: -3%; inhibition [15]: 3.7%; inhibition [16]: 0.02%; inhibition [17]: 0.78%; inhibition [18]: 1.44%; inhibition [19]: 0.94%; inhibition [20]: -0.28%
